Experimental data taken from the antibiotic and cytotoxicity screens of Wong et al. (2023).
Out of some 39,000 compounds screened, about 3,300 (8.5%) were called active. What follows is part of a selection rich in actives, with near analogues and random picks from the rest.

The molecules below were run on HepG2 (assay: cytotoxicity call (relative viability < 0.9)). Details: 10 µM.
In the case of `N#C[C@@H]1[C@@H](c2ccc(C#Cc3ccccn3)cc2)[C@H](CO)N1C(=O)CN1CCOCC1`, the cytotoxicity call is reported as “inactive”. For `C[C@H](CO)N1C[C@H](C)[C@@H](CN(C)C(=O)Nc2ccc3c(c2)OCO3)OCCCC[C@H](C)Oc2ccc(NC(=O)Nc3cccc4ccccc34)cc2C1=O`, the cytotoxicity call was “inactive”. In the case of `COc1ccc(S(=O)(=O)Nc2ccc3c(c2)C(=O)N([C@@H](C)CO)C[C@H](C)[C@@H](CN(C)Cc2ccc(Cl)c(Cl)c2)OCCCC[C@@H](C)O3)cc1`, the cytotoxicity call is reported as “active”. `C[C@H]1CN([C@@H](C)CO)C(=O)Cc2cc(NC(=O)Cc3cn(C)c4ccccc34)ccc2O[C@@H]1CN(C)Cc1ccc(Oc2ccccc2)cc1` was tested, and the cytotoxicity call was “inactive”. For `COc1ccc(NC(=O)Nc2ccc3c(c2)[C@H]2C[C@H](CC(=O)NCC(F)(F)F)O[C@H](CO)[C@H]2O3)cc1`, the cytotoxicity call was “inactive”. With `C[C@H]1CCCCO[C@H](CN(C)C(=O)Nc2cccc3ccccc23)[C@@H](C)CN([C@@H](C)CO)C(=O)c2cc(NS(=O)(=O)c3cn(C)cn3)ccc2O1` the cytotoxicity call was “inactive”. In the case of `COc1cc2c(cc1OC)CN(C(=O)[C@H]1[C@@H]3C(=O)O[C@@H](c4ccccc4)[C@@H](c4ccccc4)N3[C@@H](c3ccccc3OCCO)[C@]13C(=O)Nc1ccc(C#CC4(O)CCCCCC4)cc13)CC2`, the cytotoxicity call is reported as “inactive”. With `Cc1noc(C)c1S(=O)(=O)Nc1ccc2c(c1)CC(=O)N([C@@H](C)CO)C[C@H](C)[C@@H](CN(C)Cc1ccc(C(=O)O)cc1)O2` the cytotoxicity call was “inactive”. `C[C@H](CO)N1C[C@H](C)[C@H](CN(C)C(=O)Nc2ccc(C(F)(F)F)cc2)OCCCC[C@H](C)Oc2ccc(NC(=O)c3ccncc3)cc2C1=O` was tested, and the cytotoxicity call was “inactive”. With `C[C@H]1CCCCO[C@H](CN(C)C(=O)C2CCCCC2)[C@@H](C)CN([C@@H](C)CO)C(=O)c2cc(NC(=O)c3ccncc3)ccc2O1` the cytotoxicity call was “inactive”. For `COc1ccc(-c2cc(C(F)F)nn2-c2ccc(S(N)(=O)=O)cc2)cc1F`, the cytotoxicity call was “inactive”. With `COc1ccc(S(=O)(=O)N(C)C[C@@H]2Oc3ncc(C#Cc4ccc(OC)c(OC)c4)cc3C(=O)N([C@H](C)CO)C[C@@H]2C)cc1` the cytotoxicity call was “active”. In the case of `O=C(O)CCc1n[nH]c(=S)[nH]c1=O`, the cytotoxicity call is reported as “inactive”. In the case of `COc1ccc(NC(=O)Cn2c(=O)c3c(OC)ccnc3n(C)c2=O)c(OC)c1`, the cytotoxicity call is reported as “inactive”. In the case of `C[C@H](CO)N1C[C@H](C)[C@@H](CN(C)C(=O)Nc2ccc3c(c2)OCO3)OCCCC[C@H](C)Oc2ccc(NC(=O)c3ccccc3)cc2C1=O`, the cytotoxicity call is reported as “inactive”. For `O=C(Oc1cccc2cccnc12)c1ccccc1`, the cytotoxicity call was “active”. `COc1ccc([Si](C)(C)[C@@H]2[C@@H](CC(=O)N3Cc4ccccc4C[C@H]3CO)O[C@]3(C(=O)N(Cc4ccc(N5CCOC5=O)cc4)c4ccccc43)[C@H]2C)cc1` was tested, and the cytotoxicity call was “inactive”.
